The source of these data is PubChem BioAssay.

By inhibition is commonly meant the change of the read-out against control, counted positive when it falls.

The nature of experiment [1]: yeast TOR pathway RPL19A-GFP modulators, primary screen, cell-based, S. cerevisiae, multiplex flow cytometry (AID 1862; in the data active = percent of DMSO control GFP below about 86%;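 note: lower values mimic rapamycin by blocking the RPL19A rise seen in DMSO cells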). The settings on record: S. cerevisiae RPL19A-GFP strain, flow cytometry fluorescence, 3 h; at 10 µM; stronger effect = lower value. Background: In flow cytometry, cells or beads pass a laser one at a time.
A short description of experiment [2]: modulators of MEP2-GFP levels in yeast, primary screen, S. cerevisiae, multiplex flow cytometry (AID 1867;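 active = GFP response, as percent of the DMSO control, above the screen-wide mean plus 3 SD, about 139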;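 note: median GFP channel fluorescence of barcode-gated MEP2-GFP cells measured by flow cytometry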). The settings on record: S. cerevisiae MEP2-GFP strain, 3 h, at 10 µM, stronger effect = higher value, 100% means same as DMSO wells.
Experiment [3] can be described thus: modulators of CIT2-GFP expression in yeast, primary screen, S. cerevisiae, GFP fusion, multiplex flow cytometry (AID 1870;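 active = percent response above a set limit, the screen-wide mean plus 3 SD, cut at about 130% in these data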;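 note: barcoded CIT2-GFP strain pooled with four other GFP strains with rapamycin as positive control; median GFP fluorescence per well over plate mean of DMSO wells so 100% = DMSO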). The settings on record: 3 h, at 10 µM, stronger effect = higher value.
Experiment [4] is described as follows: modulators of LAP4-GFP expression in yeast, primary screen, S. cerevisiae, multiplex flow cytometry (AID 1873;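 active = GFP signal, as percent of the solvent control, above the screen mean plus 3 SD, about 149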). The settings on record: 3 h, at 10 µM, stronger effect = higher value.
Experiment [5] can be described thus: modulators of AGP1-GFP expression in yeast TOR pathway, primary screen, cell-based, multiplex flow cytometry, S. cerevisiae (AID 1887;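 active = GFP signal above the screen-wide mean plus 3 SD, that is over about 124.5% of the solvent control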;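 note: AGP1-GFP fusion strain of S. cerevisiae within a five-strain barcoded multiplex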). As to conditions: 3 h, at 10 µM, stronger effect = higher value.
Experiment [6] can be described thus: inhibitors of CD8+ T cell-vesicle binding, pilot screen, LFA-1/ICAM-1 modulator project, MLPCN validation set, flow cytometry (AID 2523).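 For vesicle binding response: mean PE anti-B7-1 fluorescence of CD8+ cells relative to row control; 100% = QL9-loaded vesicles with DMSO vehicle in the same plate row.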 The settings on record: 2C mouse CD8+ T cells, at 7 µM, stronger effect = lower value; double positive events: measured here: CD8+/vesicle+ event percentage.
The target of experiment [7] is Integrin beta-1 (Homo sapiens) + Integrin alpha-4 (Homo sapiens) (UniProt P13612+P05556). In words: inhibition of HUTS-21 binding to VLA-4, pilot screen, VLA-4 allosteric modulator project, U937 cells, HUTS-21 mAb, flow cytometry, validation set (AID 2674;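 active = inhibition above 50%, about 3 SD of the validation set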;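 note: antibody binding induced by the VLA-4 ligand LDV present at three times its Kd; 0% = LDV ligand with antibody and no compound and 100% = antibody without LDV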). The settings on record: HUTS-21 LIBS mAb binding, at 6.7 µM, stronger effect = higher value, binding induced by LDV ligand.

Experiment [8] can be described thus: superoxide lowering in aged yeast cells, pilot screen, validation compound set (AID 2706;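 active = superoxide response below 65% of plate, a cut near 3 SD across the whole screen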;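 note: yeast exposed to compound for one week at 30 degrees C before staining; 100% = mean of all compound wells on the same plate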). As to conditions: S. cerevisiae aging, superoxide DHE fluorescence; at 10 µM; stronger effect = lower value.
The target of experiment [9] is Beta-adrenergic receptor kinase 1 (Homo sapiens) (UniProt P25098). Briefly: GRK2 binders displacing RNA aptamer, biochemical, validation, human GRK2, bead flow cytometry (AID 488806;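 active = aptamer binding inhibition above 30%, about 3 SD of noise from non-fluorescent compounds; inactive = inhibition at or below 30%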). The settings on record: bead-bound GRK2, FAM-aptamer displacement, at 10 µM, stronger effect = higher value.
In experiment [10] the target is Beta-2 adrenergic receptor (Homo sapiens) (UniProt P07550). In words: beta2AR agonists driving receptor internalization, pilot screen, cell-based, FAP fluorogen, flow cytometry, validation set (AID 504459;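 active = percent response above 42, roughly 3 SD of non-fluorescent test compounds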;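 note: agonist-driven loss of surface beta2AR via internalization measured by FAP dye flow cytometry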). As to conditions: Am2.2-beta2AR cells, FAP surface receptor flow cytometry; at 10 µM; stronger effect = higher value.
In experiment [11] the target is AP-2 complex subunit beta (Homo sapiens) (UniProt P63010). Briefly: inhibitors of arrestin peptide binding to AP2, pilot screen, biochemical, validation set, GST-AP2 beads, flow cytometry (AID 504541;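 active = inhibition above 54%, about 3 SD of non-fluorescent compounds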;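 note: AP2 carries R879A mutation and is captured from E. coli lysate; bead-bound FITC arrestin peptide fluorescence measuring arrestin peptide binding to AP2; 0% = DMSO wells and 100% = excess unlabeled arrestin peptide control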). The settings on record: FITC arrestin peptide, at 10 µM, stronger effect = higher value, AP2 beta2 appendage fragment, R879A mutant.
Experiment [12] can be described thus: yeast V-ATPase proton transport modulators, S. cerevisiae, pHLuorin, HTS validation (AID 504600; in the data active = response above about 15%;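 note: plate controls were DMSO for no effect and reference compound for full effect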). As to conditions: S. cerevisiae pHLuorin cytosolic pH, at 10 µM, stronger effect = higher value.
The test system of experiment [13] is anti-desmoglein-3 scFv antibody binding to human DSG3. Briefly: inhibitors of anti-DSG3 scFv binding to DSG3, pilot screen, biochemical, validation compound set, bead-based, flow cytometry (AID 588368;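 active = binding below the plate cutoff, the plate median minus 3 SD, with a reading above zero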;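 note: signal is the median channel fluorescence of bead-bound GFP antibody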). As to conditions: Protein G beads, DSG3-Fc, scFv-GFP binding, at 10 µM, stronger effect = lower value.
The nature of experiment [14]: inhibitors of fungal efflux pumps CDR1, CDR2, MDR1, pilot screen, validation compound set, multiplex, phenotypic (AID 588506;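 active = efflux inhibition above 0.42, the validation set average plus 4 SD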;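 note: Nile Red retained in cells so higher fluorescence means more efflux inhibition; 0 = negative control wells and 1 = enniatin B 25 µM full block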). The settings on record: S. cerevisiae pump-expressing triplex, Nile Red efflux flow cytometry; at 10 µM; stronger effect = higher value; the pumps come from Candida albicans.
For experiment [15], the target named is ATP-binding cassette sub-family B member 6 (Homo sapiens) (UniProt Q9NP58). Briefly: ABCB6 transporter inhibitors, pilot screen, K562-ABCB6 cells, flow cytometry, validation set (AID 588550;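 active = inhibition above the screen-wide mean plus 3 SD, about 51%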;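 note: 0% = DMSO wells and 100% = benzethonium chloride 70 µM positive control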). The settings on record: K562-ABCB6 porphyrin accumulation, 1 h, at 10 µM, stronger effect = higher value.
Experiment [16] is described as follows: promoters of myeloid differentiation in arrested cells, primary screen, cell-based, GFP/MAC1 double positive, flow cytometry, validation set (AID 588685;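 active = differentiation response of at least 50%, scaled between solvent and reference control, from cells with both markers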;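 note: compound exposure lasts four days before antibody staining and flow analysis; 0% = DMSO wells and 100% = 5 µM fulvestrant positive control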). As to conditions: ER-HoxA9 marrow cells, stronger effect = higher value, normalized: vehicle 0, fulvestrant 100.

Records with an inconclusive call do not appear. The source made the active and inactive calls.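 Rule for the calls, unless noted: active = response below a set limit, under 55% cells CD8-positive and vesicle-bound, and CD8 cells' 90th-percentile brightness under 279; inactive = the rest.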

Chain of AP-2 complex subunit beta (Homo sapiens) (P63010 whole entry, looked up, the tested form may be a part, one chain of several): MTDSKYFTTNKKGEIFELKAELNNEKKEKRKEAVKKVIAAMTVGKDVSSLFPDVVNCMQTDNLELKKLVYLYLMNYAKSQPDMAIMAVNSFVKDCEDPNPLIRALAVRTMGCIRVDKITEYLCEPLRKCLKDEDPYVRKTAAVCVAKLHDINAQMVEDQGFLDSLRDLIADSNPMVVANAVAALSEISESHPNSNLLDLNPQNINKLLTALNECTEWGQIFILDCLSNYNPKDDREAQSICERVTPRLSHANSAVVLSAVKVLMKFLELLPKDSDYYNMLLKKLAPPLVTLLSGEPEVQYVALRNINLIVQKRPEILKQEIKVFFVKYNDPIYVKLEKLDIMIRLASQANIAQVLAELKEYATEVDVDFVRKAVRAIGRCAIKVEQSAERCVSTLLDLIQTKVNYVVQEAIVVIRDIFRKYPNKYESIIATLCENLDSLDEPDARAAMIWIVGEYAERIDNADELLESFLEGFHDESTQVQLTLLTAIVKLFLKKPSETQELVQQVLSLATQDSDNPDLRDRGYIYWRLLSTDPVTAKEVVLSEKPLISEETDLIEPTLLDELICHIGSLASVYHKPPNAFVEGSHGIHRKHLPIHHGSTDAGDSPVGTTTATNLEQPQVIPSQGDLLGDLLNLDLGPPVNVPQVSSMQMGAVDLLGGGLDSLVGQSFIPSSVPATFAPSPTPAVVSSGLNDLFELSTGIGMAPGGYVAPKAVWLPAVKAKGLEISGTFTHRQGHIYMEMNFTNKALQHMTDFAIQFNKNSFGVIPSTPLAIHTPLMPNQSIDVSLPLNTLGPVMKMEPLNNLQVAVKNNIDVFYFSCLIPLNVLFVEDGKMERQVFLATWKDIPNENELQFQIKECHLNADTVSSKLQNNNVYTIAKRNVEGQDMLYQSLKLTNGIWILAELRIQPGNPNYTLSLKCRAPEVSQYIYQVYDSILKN
Chain of Integrin beta-1 (Homo sapiens) + Integrin alpha-4 (Homo sapiens) (P05556 whole entry, looked up): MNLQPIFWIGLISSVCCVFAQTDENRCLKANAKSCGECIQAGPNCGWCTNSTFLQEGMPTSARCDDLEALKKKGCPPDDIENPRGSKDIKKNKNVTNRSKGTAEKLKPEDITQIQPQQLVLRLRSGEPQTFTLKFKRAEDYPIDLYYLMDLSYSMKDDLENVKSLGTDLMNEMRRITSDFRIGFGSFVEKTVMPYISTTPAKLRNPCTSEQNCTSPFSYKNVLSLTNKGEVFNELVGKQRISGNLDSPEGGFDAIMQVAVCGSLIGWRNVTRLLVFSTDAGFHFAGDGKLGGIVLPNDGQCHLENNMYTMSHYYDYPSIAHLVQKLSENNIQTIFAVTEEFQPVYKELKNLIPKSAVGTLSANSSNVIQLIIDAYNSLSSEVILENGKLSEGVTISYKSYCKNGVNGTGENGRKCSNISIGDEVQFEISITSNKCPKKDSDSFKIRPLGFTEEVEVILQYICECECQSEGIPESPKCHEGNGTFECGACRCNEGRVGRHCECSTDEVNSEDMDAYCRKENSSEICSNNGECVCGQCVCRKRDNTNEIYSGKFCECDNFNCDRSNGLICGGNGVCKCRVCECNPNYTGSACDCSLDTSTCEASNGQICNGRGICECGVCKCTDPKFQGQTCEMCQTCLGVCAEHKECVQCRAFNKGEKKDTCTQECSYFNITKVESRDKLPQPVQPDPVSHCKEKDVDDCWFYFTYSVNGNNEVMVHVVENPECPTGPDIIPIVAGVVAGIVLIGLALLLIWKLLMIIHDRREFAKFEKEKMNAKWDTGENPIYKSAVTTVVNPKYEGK
Chain of Integrin beta-1 (Homo sapiens) + Integrin alpha-4 (Homo sapiens) (P13612 whole entry, looked up): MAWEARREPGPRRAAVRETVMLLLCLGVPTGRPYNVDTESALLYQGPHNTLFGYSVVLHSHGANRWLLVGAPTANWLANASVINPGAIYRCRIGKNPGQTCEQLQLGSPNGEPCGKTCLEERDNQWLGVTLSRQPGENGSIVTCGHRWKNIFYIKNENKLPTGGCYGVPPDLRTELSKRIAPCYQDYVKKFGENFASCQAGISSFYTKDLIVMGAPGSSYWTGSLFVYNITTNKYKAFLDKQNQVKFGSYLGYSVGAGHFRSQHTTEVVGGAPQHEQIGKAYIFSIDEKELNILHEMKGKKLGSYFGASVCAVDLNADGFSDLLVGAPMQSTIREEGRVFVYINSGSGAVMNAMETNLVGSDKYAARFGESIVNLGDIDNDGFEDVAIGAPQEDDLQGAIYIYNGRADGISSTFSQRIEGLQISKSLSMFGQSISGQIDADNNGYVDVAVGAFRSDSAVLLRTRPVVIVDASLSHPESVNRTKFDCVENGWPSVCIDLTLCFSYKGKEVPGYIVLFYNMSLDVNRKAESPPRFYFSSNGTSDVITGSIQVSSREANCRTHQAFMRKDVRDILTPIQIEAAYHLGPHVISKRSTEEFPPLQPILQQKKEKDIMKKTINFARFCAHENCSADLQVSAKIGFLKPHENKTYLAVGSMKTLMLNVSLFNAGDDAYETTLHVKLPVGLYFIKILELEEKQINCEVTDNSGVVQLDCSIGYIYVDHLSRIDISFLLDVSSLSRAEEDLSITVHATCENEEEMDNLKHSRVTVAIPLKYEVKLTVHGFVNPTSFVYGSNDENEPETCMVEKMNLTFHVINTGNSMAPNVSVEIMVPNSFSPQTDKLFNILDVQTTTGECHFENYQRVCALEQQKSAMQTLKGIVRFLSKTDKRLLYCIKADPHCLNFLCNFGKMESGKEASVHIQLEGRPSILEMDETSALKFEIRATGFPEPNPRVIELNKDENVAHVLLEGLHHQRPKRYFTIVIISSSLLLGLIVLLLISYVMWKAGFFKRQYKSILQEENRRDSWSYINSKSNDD
Chain of Beta-2 adrenergic receptor (Homo sapiens) (P07550 whole entry, looked up): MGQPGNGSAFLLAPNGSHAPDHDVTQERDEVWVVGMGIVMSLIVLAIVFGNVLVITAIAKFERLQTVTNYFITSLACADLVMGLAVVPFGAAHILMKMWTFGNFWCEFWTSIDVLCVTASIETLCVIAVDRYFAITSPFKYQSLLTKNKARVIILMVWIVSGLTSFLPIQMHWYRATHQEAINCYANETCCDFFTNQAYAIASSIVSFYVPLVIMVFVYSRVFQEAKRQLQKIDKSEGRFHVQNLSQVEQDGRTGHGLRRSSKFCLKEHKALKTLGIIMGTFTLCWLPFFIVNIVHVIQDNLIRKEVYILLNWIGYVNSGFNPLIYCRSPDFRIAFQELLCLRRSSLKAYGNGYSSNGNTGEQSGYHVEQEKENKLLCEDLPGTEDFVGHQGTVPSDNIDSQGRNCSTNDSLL
Chain of Beta-adrenergic receptor kinase 1 (Homo sapiens) (P25098 whole entry, looked up): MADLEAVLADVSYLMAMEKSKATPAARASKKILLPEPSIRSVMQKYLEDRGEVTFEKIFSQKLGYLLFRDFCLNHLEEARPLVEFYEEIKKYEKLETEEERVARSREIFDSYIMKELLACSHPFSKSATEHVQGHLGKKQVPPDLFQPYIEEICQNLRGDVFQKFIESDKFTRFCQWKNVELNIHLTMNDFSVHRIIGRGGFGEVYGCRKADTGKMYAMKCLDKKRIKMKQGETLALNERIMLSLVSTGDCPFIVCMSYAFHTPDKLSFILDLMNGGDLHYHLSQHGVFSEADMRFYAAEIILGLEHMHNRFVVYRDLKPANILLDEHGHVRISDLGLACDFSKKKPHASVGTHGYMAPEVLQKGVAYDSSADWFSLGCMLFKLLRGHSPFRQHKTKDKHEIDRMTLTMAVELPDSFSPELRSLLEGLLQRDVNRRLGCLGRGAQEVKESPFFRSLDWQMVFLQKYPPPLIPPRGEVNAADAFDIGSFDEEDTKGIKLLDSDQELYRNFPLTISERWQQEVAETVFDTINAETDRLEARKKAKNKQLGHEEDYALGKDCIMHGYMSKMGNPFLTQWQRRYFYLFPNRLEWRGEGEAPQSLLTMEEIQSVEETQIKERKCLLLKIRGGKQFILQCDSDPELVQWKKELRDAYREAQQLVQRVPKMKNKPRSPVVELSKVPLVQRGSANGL
Chain of ATP-binding cassette sub-family B member 6 (Homo sapiens) (Q9NP58 whole entry, looked up): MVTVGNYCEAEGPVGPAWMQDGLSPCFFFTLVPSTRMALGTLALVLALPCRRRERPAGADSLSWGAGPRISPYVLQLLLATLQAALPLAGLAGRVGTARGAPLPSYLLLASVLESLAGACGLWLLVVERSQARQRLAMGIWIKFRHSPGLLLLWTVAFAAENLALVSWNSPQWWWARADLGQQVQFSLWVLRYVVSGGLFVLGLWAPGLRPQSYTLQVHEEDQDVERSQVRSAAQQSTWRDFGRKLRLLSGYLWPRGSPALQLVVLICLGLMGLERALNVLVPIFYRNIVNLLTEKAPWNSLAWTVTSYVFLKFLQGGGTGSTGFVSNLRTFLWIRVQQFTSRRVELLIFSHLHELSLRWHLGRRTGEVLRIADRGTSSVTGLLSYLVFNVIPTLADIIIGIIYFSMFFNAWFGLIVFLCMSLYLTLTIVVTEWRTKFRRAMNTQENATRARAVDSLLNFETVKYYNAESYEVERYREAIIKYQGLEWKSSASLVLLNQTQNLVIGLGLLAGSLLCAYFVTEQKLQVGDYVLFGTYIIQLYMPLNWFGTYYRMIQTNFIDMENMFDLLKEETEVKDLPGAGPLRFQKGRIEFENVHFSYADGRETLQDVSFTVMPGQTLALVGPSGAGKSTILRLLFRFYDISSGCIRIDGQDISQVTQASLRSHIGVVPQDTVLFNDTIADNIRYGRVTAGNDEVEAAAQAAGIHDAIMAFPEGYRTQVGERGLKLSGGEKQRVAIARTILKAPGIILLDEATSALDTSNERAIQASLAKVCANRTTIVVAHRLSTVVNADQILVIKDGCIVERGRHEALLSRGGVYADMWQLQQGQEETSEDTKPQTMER

On to `CC(C)c1ccc(OCc2ccc(C(=O)O)o2)cc1`, for which, in experiment [1], the percent of DMSO control GFP is 105% (inactive). Also, the figures for the GFP response vs DMSO in [2] and in experiment [4] were 102% (inactive) and 91.5% (inactive), respectively. In addition, the percent response of DMSO control in experiment [3] is 109% (inactive). In experiment [5], the GFP response, % of DMSO is 93.7% (inactive). Also, the double positive events in [6] is 87.7%. Further, the vesicle binding response in experiment [6] is 313% (inactive). In addition, the inhibition is 11% (inactive) in [7], 2.53% (inactive) in experiment [11] and 2% (inactive) in experiment [15]. Moreover, in [8], the superoxide response (% of plate) is 107% (inactive). Besides, in [9], the aptamer binding inhibition is 15% (inactive). Also, the response in [10] is 5.55% (inactive); in experiment [12] it was 13.4% (inactive). Besides, the binding (% of control) in experiment [13] was 98.3% (inactive). Also, in experiment [14], the efflux inhibition (fraction of control) was -0.16 (inactive). Besides, the differentiation response in experiment [16] was -7.5% (inactive).
As for `CC(C)(CO)CNC(=O)CC1C(=O)NCCN1CC(c1ccccc1)c1ccccc1` (stereo not given), the percent of DMSO control GFP in experiment [1] is 97.8% (inactive). Also, the figures for the GFP response vs DMSO in experiment [2] and in experiment [4] were 106% (inactive) and 114% (inactive), respectively. Moreover, the percent response of DMSO control in [3] is 86.3% (inactive). Also, the GFP response, % of DMSO in experiment [5] was 96% (inactive). Also, in experiment [6], the double positive events came to 65.3%. In addition, in experiment [6], the vesicle binding response is 7860% (inactive). For the same compound, the inhibition in experiment [7] is 3.67% (inactive); in experiment [11], -0.19% (inactive); in [15], 7% (inactive). The superoxide response (% of plate) in [8] is 115% (inactive). Besides, the aptamer binding inhibition in experiment [9] was -1% (inactive). Moreover, the figures for the response in [10] and in experiment [12] were -3.26% (inactive) and 0.18% (inactive), respectively. In addition, the binding (% of control) in experiment [13] was 99.5% (inactive). In addition, the efflux inhibition (fraction of control) in [14] is 0.05 (inactive). Besides, in experiment [16], the differentiation response is -8.8% (inactive).
On to `COc1ccc2[nH]c(=O)c3c(c2c1)OC(C)(C)C=C3`, for which the percent of DMSO control GFP in experiment [1] is 93.7% (inactive). Further, the GFP response vs DMSO in experiment [2] was 105% (inactive); in experiment [4], 119% (inactive). Also, the percent response of DMSO control in experiment [3] is 89.1% (inactive). The GFP response, % of DMSO in [5] is 95.1% (inactive). Moreover, in [6], the double positive events amounted to 59.1%. Further, the vesicle binding response in [6] was 88% (inactive). For the same compound, the inhibition in experiment [7] was -3.16% (inactive); in experiment [11] it was -1.86% (inactive); in experiment [15], 6% (inactive). For the same compound, in [8], the superoxide response (% of plate) was 99.1% (inactive). Moreover, the aptamer binding inhibition in experiment [9] was 4% (inactive). Further, the values for the response in experiment [10] and in experiment [12] were 5.61% (inactive) and 2.4% (inactive), respectively. Also, the binding (% of control) in [13] was 101% (inactive). In addition, in experiment [14], the efflux inhibition (fraction of control) was 0.08 (inactive). The differentiation response in experiment [16] is 8.8% (inactive).
For the compound `CNC(=O)Oc1ccc2c(c1)[C@]1(C)CCN(C)[C@@H]1N2C`, the percent of DMSO control GFP in experiment [1] was 104% (inactive). In addition, the figures for the GFP response vs DMSO in [2] and in experiment [4] were 102% (inactive) and 112% (inactive), respectively. Moreover, in [3], the percent response of DMSO control is 86% (inactive). Also, the GFP response, % of DMSO in [5] was 122% (inactive). The compound further registered a double positive events in [6] of 62.8%. Moreover, in experiment [6], the vesicle binding response was 183% (inactive). The inhibition was 5.69% (inactive) in [7], -9.24% (inactive) in [11] and 4% (inactive) in experiment [15]. Besides, the superoxide response (% of plate) in experiment [8] was 98.7% (inactive). For the same compound, the aptamer binding inhibition in experiment [9] was 3% (inactive). Moreover, the values for the response in [10] and in experiment [12] were -21.5% (inactive) and -0.59% (inactive), respectively. In addition, in experiment [13], the binding (% of control) was 104% (inactive). In experiment [14], the efflux inhibition (fraction of control) is 0.12 (inactive). The differentiation response in experiment [16] is -4.99% (inactive).
On to `O=C1OC(c2ccccc2)=C/C1=C/c1cccs1`, for which, in experiment [1], the percent of DMSO control GFP is 106% (inactive). In addition, the GFP response vs DMSO is 99.3% (inactive) in [2] and 86.1% (inactive) in experiment [4]. Also, in experiment [3], the percent response of DMSO control is 105% (inactive). Moreover, the GFP response, % of DMSO in experiment [5] is 97.3% (inactive). Besides, the double positive events in [6] was determined as 64.9%. Besides, in experiment [6], the vesicle binding response is 212% (inactive). Also, the inhibition was -2.53% (inactive) in [7], 6.48% (inactive) in experiment [11] and -5% (inactive) in [15]. Besides, the superoxide response (% of plate) in experiment [8] was 97.6% (inactive). In [9], the aptamer binding inhibition is 1% (inactive). Besides, the response is -7.02% (inactive) in experiment [10] and -2.38% (inactive) in experiment [12]. Also, the binding (% of control) in experiment [13] is 93.3% (inactive). Also, the efflux inhibition (fraction of control) in experiment [14] was -0.1 (inactive). For the same compound, the differentiation response in [16] is 3.18% (inactive).
